# Experimental data from ChEMBL document CHEMBL3988442, “University of Dundee, Small-Polar-MMV Screening Library” (2021).
# Screen size: about 69,000 compounds; about 1,000 (1.4%) showed an effect of 50% or more. Only a selection was taken, and strong results are over-represented in it overall.
# System: Leishmania donovani
# Experiment: Leishmania intramacrophage assay
# Format: functional, organism-based
# Design: scale not given: in the data most compounds retested in dose-response had high values
smiles,measurement,setting,value
O=C(CCc1ccco1)Nc1ncn(CC(=O)N2CCCCCC2)n1,Percent Effect,"30.3 µM, […]",4.673%
Cn1ncc2c(N[C@H]3CC[C@@H](N)CC3)nc(C(C)(C)C)nc21,Percent Effect,"30.3 µM, […]",100.6%
Cn1ncc2c(N[C@H]3CCCC[C@@H]3O)nc(C(C)(C)C)nc21,Percent Effect,"30.3 µM, […]",44.26%
Cn1ncc2c(NC3CCCN(C(=O)C4CC4)C3)nc(C(C)(C)C)nc21 (stereo not given),Percent Effect,"30.3 µM, […]",-38.63%
CSCC[C@@H]1CN2CCC[C@H]2CN1Cc1cn(C)nc1C,Percent Effect,"30.3 µM, […]",-2.658%
O=C(COCc1nc(-c2ccncc2)no1)N1CCCCC1,Percent Effect,"30.3 µM, […]",-11.93%
CC1CCCCN1C(=O)COCc1nc(-c2ccncc2)no1 (stereo not given),Percent Effect,"30.3 µM, […]",55.9%
O=C(COCc1nc(-c2ccncc2)no1)N1CCCC1,Percent Effect,"30 µM, 30.03 µM",18.4%
O=C(Nc1cccc(F)c1)C1CCN(Cc2noc(C3CC3)n2)CC1,Percent Effect,"30.3 µM, […]",33.46%
CN(Cc1ccc(C(=O)O)cc1)C(=O)c1sccc1OC(F)F,Percent Effect,"30.3 µM, […]",18.71%
CCC1(CO)CCN(C(=O)c2cc(COc3ccccc3F)[nH]n2)CC1,Percent Effect,"30.3 µM, […]",-10.91%
CCC1(CO)CCCN(C(=O)c2cc(COc3ccccc3F)[nH]n2)C1 (stereo not given),Percent Effect,"30.3 µM, […]",-9.881%
CCC1(CO)CCCN(C(=O)c2cc(COc3cccc(F)c3)[nH]n2)C1 (stereo not given),Percent Effect,"30.3 µM, […]",65.29%
Cc1cccc(CN2CCn3c(COc4ncccn4)nnc3C2)n1,Percent Effect,"30.3 µM, […]",26.49%
COCCn1cc(CCC(=O)Nc2c(C)nn(C)c2C)c2ccccc21,Percent Effect,"30.3 µM, […]",-5.699%
CC(C)c1nc(CN(C)C2CCN(CCc3ccncc3)C2)no1 (stereo not given),Percent Effect,30 µM,35.17%
CC(C)c1nc(CN(C)C(=O)C(O)c2ccc(Cl)cc2)cs1 (stereo not given),Percent Effect,"30.3 µM, […]",-6.394%
CC(C)c1nc(CN(C)C(=O)[C@H](N)Cc2ccc(Cl)cc2)cs1,Percent Effect,"30.3 µM, […]",64.25%
CC(C)C[C@@H](N)C(=O)N(C)Cc1csc(C(C)C)n1,Percent Effect,"30.3 µM, […]",18.19%
CN1CCN(C(=O)CC2CCN(CCc3ccccn3)CC2)CC1,Percent Effect,"30 µM, 30.03 µM",28.67%
COC[C@@H]1CCCN1C(=O)c1cc(-c2cccc(OC)c2)n[nH]1,Percent Effect,"30.3 µM, […]",15.97%
O=C(CCCn1cnc2ccccc2c1=O)Nc1nc[nH]n1,Percent Effect,"30.3 µM, […]",-11.87%
CC(C)c1ccc(S(=O)(=O)N2CSCC2C(=O)NCC(F)(F)F)cc1 (stereo not given),Percent Effect,30 µM,31.97%
CC(C)CCCNC(=O)Nc1ccc(C(N)=O)c(Cl)c1,Percent Effect,30 µM,-4.358%
CC1COC2(CCN(C(=O)Cc3ccncc3)CC2)C1.O=C(O)C(F)(F)F (stereo not given),Percent Effect,"30.3 µM, […]",9.251%
Cn1cc(C2COC3(CCN(C(=O)Cc4ccccc4)CC3)C2)cn1 (stereo not given),Percent Effect,"30.3 µM, […]",7.925%
O=C(Cc1ccccc1)N1CCC2(CC1)CN(c1ncccn1)CCO2,Percent Effect,"30.3 µM, […]",60.82%
O=C(Cc1ccccn1)N1CCC2(CC1)CN(c1ncccn1)CCO2.O=C(O)C(F)(F)F.O=C(O)C(F)(F)F,Percent Effect,"30.3 µM, […]",12.21%
O=C(Cc1ccncc1)N1CCC2(CC1)CC(c1ccccc1)CO2.O=C(O)C(F)(F)F (stereo not given),Percent Effect,"30.3 µM, […]",68.9%
O=C(CC1CC1)N1CCC2(CC1)CN(c1ncccn1)CCO2,Percent Effect,"30 µM, 30.03 µM",2.315%
